The results in this text go back to PubChem BioAssay (NCI).

Test systems include T-47D breast; BT-549 breast; MDA-MB-435 melanoma; SW-620 colon; MCF7 breast; HCT-116 colon; KM12 colon; HCC-2998 colon.
Test in all cases: NCI-60 one-dose screen, 48 h (100 = growth as untreated, 0 = no growth, -100 = all killed)
What all share (details): 10 µM unless noted

Structures are written as SMILES. About 83,000 compounds went through this panel and 20% of them were active in at least one assay; those are over-represented in the sample as a whole.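 Treatment: one concentration, 48 hours, 96-well format. Scoring: percent growth, with anything below 10 considered active.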 A number with no mark means an inactive call. Activity calls are given as the source filed them.

In the case of `COc1ccc2[nH]cc(C(c3cc(F)cc(F)c3)c3c[nH]c4ccc(OC)cc34)c2c1`, the growth in the experiment with T-47D breast was 43.1%; in the experiment with BT-549 breast, 183%; with MDA-MB-435 melanoma, 93.4%; in the experiment with SW-620 colon it was 81.6%; in the experiment with MCF7 breast, 55.4%; in the experiment with HCT-116 colon, 52.9%. Moreover, in the experiment on KM12 colon, the growth was 83.6%.
As to `O=[N+]([O-])C1C(c2ccccc2)C12c1ccccc1-c1ccccc12` (stereo not drawn), the growth was 57.6% in the experiment with T-47D breast; -42.3% (active) in the experiment with BT-549 breast; -23.1% (active) with MDA-MB-435 melanoma; 9.88% (active) in the experiment with MCF7 breast; -18.8% (active) in the experiment on HCT-116 colon; -18.8% (active) with HCC-2998 colon. Moreover, the growth with KM12 colon is 1.09% (active).
As for `S=C1CCSC(=S)N1CCCN1C(=S)CCSC1=S`, the growth in the experiment on T-47D breast is 35%; in the experiment on BT-549 breast, 89.4%; in the experiment on MDA-MB-435 melanoma, 59.6%; in the experiment on MCF7 breast, 20.8%; in the experiment on HCT-116 colon it was 43%; with HCC-2998 colon, 96.2%. Further, in the experiment on KM12 colon, the growth is 82.7%.
As to `COc1cc(N2C(=O)[C@H](O)C2c2ccc(SC)cc2)cc(OC)c1OC` (stereo partly drawn), the growth with T-47D breast was 49.2%; in the experiment with BT-549 breast, -6.32% (active); with MDA-MB-435 melanoma, -39.5% (active); in the experiment on MCF7 breast, 13.5%; in the experiment on HCT-116 colon, 1.16% (active); in the experiment with HCC-2998 colon it was 26.1%. For the same molecule, in the experiment with KM12 colon, the growth is 11.8%.
Consider `COC(=O)c1cc(-c2ccc(S(C)(=O)=O)cc2)[nH]c1N/N=C/c1c(Cl)cccc1Cl`, for which the growth in the experiment with T-47D breast is 31.2%; in the experiment on BT-549 breast, 70.7%; in the experiment on MDA-MB-435 melanoma, -69.7% (active); in the experiment with MCF7 breast, -5.62% (active); in the experiment with HCT-116 colon it was 11.4%; with KM12 colon it was 20.6%.
Consider `COc1ccc(-c2ccc3cnc4sc(-c5ccc(OC)cc5)nc4c3n2)cc1`, for which the growth is 76.3% with T-47D breast; 108% with BT-549 breast; 101% with MDA-MB-435 melanoma; 78% in the experiment with MCF7 breast; 94.5% in the experiment with HCT-116 colon; 93.1% in the experiment on HCC-2998 colon. The growth with KM12 colon is 89.1%.
In the case of `N#CCSc1nnc2n(Cc3ccccc3)c(=O)c3c4c(sc3n12)CCCC4`, the growth with T-47D breast is 111%; in the experiment with BT-549 breast it was 98.7%; in the experiment on MDA-MB-435 melanoma it was 107%; in the experiment with MCF7 breast it was 98.9%; with HCT-116 colon, 92.7%; with HCC-2998 colon, 105%. Further, the growth in the experiment with KM12 colon is 101%.
Regarding `CC(=O)N1N=C(c2ccc(Nc3nc(Nc4ccc(Cl)cc4)nc(Nc4ccc(Cl)cc4)n3)cc2)CC1c1ccco1` (stereo not drawn), the growth in the experiment with T-47D breast was 67.6%; in the experiment on BT-549 breast it was 104%; in the experiment with MDA-MB-435 melanoma, 84.5%; in the experiment on MCF7 breast it was 83%; in the experiment on HCT-116 colon it was 91.3%; in the experiment with HCC-2998 colon, 128%. For the same molecule, the growth in the experiment with KM12 colon was 92.7%.
As for `CCOC(=O)c1c(C)c2c(n1C)CSc1cc(C(=O)c3ccccc3)c(=O)[nH]c1-2`, the growth was 72.3% [100 µM] in the experiment with T-47D breast; 93.7% [100 µM] with BT-549 breast; 84.6% [100 µM] with MDA-MB-435 melanoma; 90.6% [100 µM] in the experiment with MCF7 breast; 85.8% [100 µM] in the experiment with HCT-116 colon; 106% [100 µM] in the experiment on HCC-2998 colon. In the experiment with KM12 colon, the growth was 97.4% [100 µM].
Turning to `Oc1ccc(CN2CCC(N3CCCCC3)CC2)c2cccnc12`, the growth in the experiment with T-47D breast is 15%; in the experiment on BT-549 breast it was 38.9%; in the experiment on MDA-MB-435 melanoma it was 18.7%; in the experiment with MCF7 breast, 11.8%; in the experiment on HCT-116 colon, 18.9%; in the experiment on HCC-2998 colon, 32.2%. Besides, in the experiment on KM12 colon, the growth was 30.8%.
As to `Cc1ccc2c3c(c(=O)[nH]c2c1)C1(C(C#N)=C(N)O3)c2cc(Br)ccc2-c2ccc(Br)cc21`, the growth is -29.6% (active) in the experiment with T-47D breast; 61.8% in the experiment with BT-549 breast; 42.8% in the experiment with MDA-MB-435 melanoma; -42.6% (active) with MCF7 breast; 10% in the experiment on HCT-116 colon; -4.73% (active) in the experiment with HCC-2998 colon. For the same molecule, the growth in the experiment on KM12 colon was 6.52% (active).
As for `COC(=O)CCC(=O)C(=O)OC`, the growth with T-47D breast is 61.3% [10 mM]; in the experiment with BT-549 breast it was -12.2% [10 mM] (active); in the experiment with MDA-MB-435 melanoma, 29.2% [10 mM]; in the experiment on MCF7 breast it was 49.8% [10 mM]; in the experiment with HCT-116 colon, 9.17% [10 mM] (active); in the experiment on HCC-2998 colon, -38.5% [10 mM] (active). The growth with KM12 colon is 2.17% [10 mM] (active).
Regarding `CO/N=C(/C)c1ccc(NC(=O)CSc2nnc(-c3ccncc3)n2-c2ccccc2)cc1`, the growth with T-47D breast is 17.4%; in the experiment with BT-549 breast, 6.99% (active); in the experiment with MDA-MB-435 melanoma, 47%; in the experiment on MCF7 breast, 42%; in the experiment on HCT-116 colon, 4.38% (active); in the experiment with HCC-2998 colon, 82.3%. For the same molecule, in the experiment with KM12 colon, the growth was 61.9%.
As for `O=C(CSc1nc(-c2ccccc2)[nH]c1S(=O)(=O)c1ccccc1)NC1CC1`, the growth with T-47D breast is 46.3%; in the experiment on BT-549 breast, 105%; in the experiment with MDA-MB-435 melanoma, 108%; with MCF7 breast it was 65.2%; in the experiment on HCT-116 colon it was 94.2%; in the experiment with HCC-2998 colon it was 69%. Also, the growth in the experiment on KM12 colon is 100%.
For the molecule `Cc1ccc(-c2nc(N3CCNCC3)c3oc(-c4ccccc4)nc3n2)cc1`, the growth in the experiment on T-47D breast was -57.8% (active); in the experiment on BT-549 breast, 85.1%; in the experiment with MDA-MB-435 melanoma, -81% (active); in the experiment on MCF7 breast, -74.6% (active); in the experiment on HCT-116 colon it was -71% (active); in the experiment on HCC-2998 colon, -61.1% (active). The growth with KM12 colon is -89.1% (active).
On to `CN1CCN(C(=O)c2ccc(NC(=O)Nc3ccc(-c4nc(N5CCOCC5)c5cccn5n4)cc3)cc2)CC1`, for which the growth in the experiment with T-47D breast was -34.3% (active); in the experiment on BT-549 breast, -9.61% (active); in the experiment with MDA-MB-435 melanoma, 0.865% (active); with MCF7 breast, 5.32% (active); with HCT-116 colon, 7.02% (active); in the experiment with HCC-2998 colon, 5.54% (active). In the experiment on KM12 colon, the growth was 9.01% (active).
`CCN1C(=O)N(CC)C2C1NN=c1s/c(=C\c3cccc([N+](=O)[O-])c3)c(=O)n12` (stereo not drawn): the growth was 59.3% in the experiment with T-47D breast; 12.5% with BT-549 breast; -30.4% (active) in the experiment on MDA-MB-435 melanoma; 17.1% in the experiment with MCF7 breast; 11% in the experiment on HCT-116 colon; 15.9% with HCC-2998 colon. For the same molecule, the growth with KM12 colon is 12.1%.
